RecA intein inh = Mtb RecA intein splicing inhibitors, primary screen, biochemical, fluorescence, HTS. Protein RecA (Mycobacterium tuberculosis (strain ATCC 25618 / H37Rv)), P9WHJ3. cell-free RecA intein splicing. inhibition, % (test concentration not listed). 290,000 tested, 0.75% active. AID 2221, 2009; in the data active = inhibition above about 30%;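 also: 0% = vehicle wells and 100% = reference inhibitor control wells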
PriA SSB inh = inhibitors of Klebsiella pneumoniae PriA binding to SSB C-terminal tail, primary screen, biochemical, AlphaScreen. AID 1272365, 2023. PriA–SSB C-terminal tail interaction (Klebsiella pneumoniae). 430,000 tested, 0.6% active. AlphaScreen SSBct-PriA binding, biotinylated peptide. inhibition, % at 33 µM; in the data active = inhibition mostly above about 37%, no sharp cut-off; inactive = mostly below about 20%;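 also: plate controls were negative control peptide for no effect and reference peptide for full effect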
Mtb betalactam = beta-lactam sensitization of Mtb H37Rv, H37Rv; AID 434955, 2010; 330,000 tested, 0.27% active; M. tuberculosis H37Rv growth with meropenem, percent inhibition; inhibition, % at 25 µM;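 also: growth measured after seven days incubation then overnight dye step; 0% = bacteria only wells and 100% = bacteria with antibiotic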
Rv3671c protease = Rv3671c serine protease inhibitors, primary screen, biochemical, fluorescence polarization, M. tuberculosis H37Rv; inhibition, % at 5.96 µM; 320,000 tested, 0.048% active; P9WHR9; in the data active = inhibition above about 38%;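 also: extracellular domain of Rv3671c used as enzyme; 0% = enzyme with DMSO and 100% = no enzyme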
Target sequence (P9WHR9 whole entry, looked up, the tested form may be a part): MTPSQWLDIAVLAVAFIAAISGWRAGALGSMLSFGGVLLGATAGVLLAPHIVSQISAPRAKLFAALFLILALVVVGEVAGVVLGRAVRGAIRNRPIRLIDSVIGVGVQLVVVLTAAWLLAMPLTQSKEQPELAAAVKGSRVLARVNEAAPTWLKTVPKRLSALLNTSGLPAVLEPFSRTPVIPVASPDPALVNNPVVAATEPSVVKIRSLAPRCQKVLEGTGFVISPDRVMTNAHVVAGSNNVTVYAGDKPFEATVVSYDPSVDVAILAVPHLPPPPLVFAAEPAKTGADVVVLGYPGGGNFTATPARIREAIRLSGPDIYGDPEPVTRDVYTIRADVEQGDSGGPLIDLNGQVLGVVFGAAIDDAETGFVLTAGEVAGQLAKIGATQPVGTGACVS
Mtb UGM inh = M. tuberculosis UGM enzyme inhibitors, primary screen, biochemical, fluorescence polarization, single point; purified UGM, fluorescence polarization probe displacement; inhibition, % at 10 µM; 320,000 tested, 0.06% active; in the data active = inhibition above about 10%, passing the limit was not always enough
GFP chromo cs = counter-screen: blocks GFP chromophore formation, dose response, counter-screen, biochemical, fluorescence, homogeneous; shares compounds with RecA intein inh; cell-free GFP chromophore formation; EC50, µM; 2,100 tested, 83% active; AID 434968, 2010
An asterisk follows results filed as active; i = inactive; · = no result shown; ! = not confirmed by another sample. A selection: hits, their analogues and other compounds. The true share with any hit is near 1.1%. Unless noted, no rule for the calls is given here.

SMILES	RecA intein inh	PriA SSB inh	Mtb betalactam	Rv3671c protease	Mtb UGM inh	GFP chromo cs
COCCCNC(=O)C(=O)NC[C@H]1CCCN1S(=O)(=O)c1ccccc1	·	-3	·	·	·	·
CCS(=O)(=O)c1cccc(C(=O)Nc2nc3ccc(S(N)(=O)=O)cc3s2)c1	·	3	·	·	·	·
Cc1onc(-c2ccccc2)c1C(=O)n1nnc2ccccc21	31*	-11	1	2	-1	35*
CN(CC(=O)Nc1ccc(N2CCOCC2)cc1)CC(=O)Nc1cccc(C#N)c1	-6	4	-5	-8	-2	>38
O=C1CC(c2ccccc2)[Se]C(c2ccccc2)C1 (stereo unspecified)	·	-5	·	·	·	·
COc1cccc(/C=C/c2nc(C#N)c(N3CCN(C(=O)c4ccccc4Cl)CC3)o2)c1	·	-5	·	·	·	·
CCOc1ccccc1Nc1nnc(C)c(=O)[nH]1	1	-3	-3	-4	0	·
CCOC(=O)c1c(CSC(=N)N)n(-c2ccc(Br)cc2)c2cc(Br)c(OC(C)=O)cc12	·	-8	·	·	·	·
FC(F)(F)c1cc(C(F)(F)F)c2ccc(NN=Cc3ccccc3)nc2n1	·	-7	·	·	·	·
CC1(C)Cc2ccccc2C2=NNC(=O)C2=N1	94*	7	95	-14	-1	1.1*
Cc1ccc(-c2nc(CN3CCCC(C(=O)N4CCOCC4)C3)c(C)o2)cc1 (stereo unspecified)	44*	-18	-1	1	0	>38
Oc1ccc(N=Cc2ccc(O)c(O)c2)cc1	86*	9	-6	-13	3	24*
COc1ccc(C(=O)Nc2ccncc2)cc1[N+](=O)[O-]	39*	-16	0	·	0	>38
Oc1[nH]c(=S)sc1C=C1N=c2ccccc2=N1	57*	-4	-1	-5	3	>38
COc1cccc(C=Nc2sc(Cc3ccccc3)c(C)c2C(N)=O)c1O	·	2	·	·	·	·
CC(=O)Oc1ccc2ccccc2c1C(NC(=O)Cc1ccccc1)c1ccc(Cl)cc1 (stereo unspecified)	43*	8	6	-11	1	>38
O=C(NCCCS(=O)(=O)N1CCN(c2ncccn2)CC1)c1cc(=O)c2ccccc2o1	·	-19	·	·	·	·
CC1=NNC(=O)C1Oc1ccccc1 (stereo unspecified)	96*	-13	7	-5	-1	1.1*
CNC(=O)c1ccsc1NC(=O)c1cc(Cl)sc1Cl	·	-6	·	·	·	·
CC(=O)Nc1ccc(NC(=O)Nc2cccc(Cl)c2)cc1	-5	-3	7	2	2	·
COC(=O)COc1ccc(C(=O)OC)cc1	0	-8	96	-5	-2	·
CCOC(=O)c1cc2cc3ccccc3cc2[nH]1	44*	-35	10	-14	-2	>38
O=[N+]([O-])c1cc(Br)c(Nc2ccccc2)c([N+](=O)[O-])c1	64*	-5	100	6	7	20*
Cc1[nH]nc2c1C(c1cccc(OC(=O)N3CCOCC3)c1)C(C#N)=C(N)O2 (stereo unspecified)	59*	-14	-2	-4	1	35*
CCc1ccc(NC(=O)C(=O)NCc2ccco2)cc1	·	-9	·	·	·	·
SMILES	RecA intein inh	PriA SSB inh	Mtb betalactam	Rv3671c protease	Mtb UGM inh	GFP chromo cs
CCCn1c(=O)[nH]c(=O)c2c1nc(-c1ccc(OC(F)F)c(OC)c1)n2CCOC	53*	-16	-17	-5	1	>38
S=C(NCc1ccccc1)N/N=C/c1ccccn1	·	i	·	·	·	·
C#CCn1c(=NC(=O)c2cccs2)sc2c(C)cc(C)cc21	·	-1	·	·	·	·
CC(=NNC(=O)c1ccc(N)cc1)C1CC1	·	3	·	·	·	·
CC(=O)N1N=C(c2ccco2)CC1c1cccs1 (stereo unspecified)	1	-7	0	-3	-1	·
O=C(C1=C[C@@H](c2ccc3c(c2)OCO3)C[C@@H](OCc2ccc(CO)cc2)O1)N1CCOCC1	-1	-8	-1	3	0	·
O=C(CCN1C(=O)S/C(=C/c2ccccc2)C1=O)Nc1ccc(C(=O)O)c(O)c1	5	-6	95	2	-5	·
O=C(NN=Cc1cccc([N+](=O)[O-])c1)C1COc2ccccc2O1 (stereo unspecified)	·	-2	·	·	·	·
Nc1cccc2c1C(=O)NC2=O	·	-3	·	·	·	·
CCN(CC)CCOc1ccc(/C(=C(/Cl)c2ccccc2)c2ccccc2)cc1	32*!	15	100	1	-3	20*
COc1ccccc1-c1nc(C#N)c(N2CCC(Cc3ccccc3)CC2)o1	8	16	-6	2	2	·
CCN(CC)S(=O)(=O)c1ccc(N2C(=O)CC2(/C=C/c2ccccc2)C(=O)NC2CCCC2)cc1 (stereo unspecified)	-4	-9	-2	1	-2	·
O=C(CS(=O)c1ccc(C(F)(F)F)cc1[N+](=O)[O-])Oc1ccccc1 (stereo unspecified)	66*	-19	100	12	-1	15*
O=C(CNC(=O)C1COc2ccccc2O1)N/N=C\c1ccccc1Cl (stereo unspecified)	0	·	-2	-12	4	>38
O=[N+]([O-])c1c(Nc2ccccc2O)cc(Cl)c2nonc12	96*	17	10	·	2	1.5*
CC(C)c1ccc(/C=C(\c2nc3ccccc3[nH]2)S(=O)(=O)c2ccccc2)cc1	80*	3	8	-43	-1	9.4*
COC(=O)C(=O)CC(=NNc1ncnc2ccccc12)c1ccc(Cl)cc1	·	5	·	·	·	·
COc1cc(NC(C)CCCN)c2ncccc2c1Oc1ccccc1 (stereo unspecified)	36*	16	3	-15	·	33*
CC(=O)Nc1ccc(NC(=O)c2nc(S(=O)(=O)Cc3cccc(C)c3)ncc2Cl)cc1	31*	-15	2	0	-3	20*
O=C(COC(=O)C1CC(=O)N(Cc2ccco2)C1)c1ccc(OC(=O)c2ccco2)cc1 (stereo unspecified)	35*	-1	-1	-15	3	>38
CSc1ccccc1C(=O)N1CCS[C@H](c2ccccc2Cl)CC1	·	2	·	·	·	·
COc1ccc(CNC(=O)C(c2ccc(C)o2)N(C(=O)c2snc(C(N)=O)c2N)c2ccccc2OC)cc1 (stereo unspecified)	36*	-10	-3	-22	-1	>38
CCCCNC(=O)c1c(N)n(Cc2ccc3c(c2)OCO3)c2nc3ccccc3nc12	68*	1	11	-8	3	>38
CC(=O)N(C1=C(N2CCOCC2)C(=O)c2ccccc2C1=O)c1ccc(C(=O)O)cc1	61*	6	23	-53	2	20*
Cc1[nH][nH]c(=O)c1C(c1ccc([N+](=O)[O-])cc1)c1c(C)[nH][nH]c1=O	96*	-3	-6	2	-2	0.69*
COc1cc(N=Nc2cccc(S(N)(=O)=O)c2)c2ccccc2c1N	45*	36	20	-6	-2	33*
CN(N)C(=S)Nc1ccc(Cl)cc1	31*	-2	-5	-3	5	>38
